In the library only some 20% were active in any assay of this set; here they are far more common.
Pf growth 96h: P. falciparum growth inhibition at 96 hours. P. falciparum luciferase reporter growth, 96 h. Potency, µM (series often up to 28.7 µM), without a hit: top-dose activity change, negative = inhibition, actives largely listed as inhibitors. 6.9% of 320,000 active; further: potency means the concentration at half of the fitted maximal effect; on the % scale 0 is the no-effect control and ±100 the full control effect
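Cell-based qHTS: luciferase-tagged P. falciparum in erythrocytes (2% hematocrit, 0.05% parasitemia final) incubated with compounds for 96 hours, 37 C, 5% CO2; luciferase detection reagent then added and luminescence measured.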
Pf growth 48h: P. falciparum growth inhibition at 48 hours (one generation); P. falciparum luciferase growth in erythrocytes, 48 h; Potency, µM (series often up to 28.7 µM), for inactives: top-dose activity change, negative = inhibition, hits mostly inhibitors; 5.9% of 310,000 active; AID 504832; further: potency means the concentration at half of the fitted maximal effect; on the % scale 0 is the no-effect control and ±100 the full control effect
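Compounds are pin-transferred into medium, infected erythrocytes (2% hematocrit, 0.1% parasitemia final) are added, and plates sit one parasite generation at 37 C in 5% CO2. Detection reagent is then added and luminescence measured.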
Shiga inhibitor: inhibitors of Shiga toxin in Vero cells; Vero cells, Shiga toxin protein synthesis inhibition reporter; inhibition, % at 38.7 µM; 9.2% of 290,000 active; AID 2315; in the data active means inhibition mostly above about 28%, no sharp cut-off; inactive means mostly below about 43%; further: 0% is about no effect
CHX counter: counter-screen for Shiga toxin inhibitors: cycloheximide protein synthesis inhibition; cell reporter, cycloheximide protein synthesis inhibition counterscreen; max response, %; 12% of 300,000 active; AID 2314; in the data active means max response mostly above about 13%, no sharp cut-off; inactive means mostly below about 14%; further: read at 38.3 µM for the half of the compounds with a filed dose; 0% is about no effect
HCMV antiviral: blocks human cytomegalovirus replication; HFF cells, HCMV-luciferase reporter, 72 h; active compounds read low; 4.5% of 410,000 active; activity change, negative = inhibition, % at 57.5 µM; in the data active means activity change below about -60%; inconclusive means no clear call, values can overlap the other calls; inactive means above about -39%; further: on the % scale 0 is the no-effect control and ±100 the full control effect
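HFF cells seeded 16 h at 37C, treated with compounds, infected with luciferase-reporter HCMV at MOI 1 PFU/cell; luciferase read at 72 h post infection, normalized to buffer-only and Salinomycin controls.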
Active calls of the source: *; ? = inconclusive; . = no result given; [ ] = remark or other dose. Unless noted, the call rests on the fitted dose curve; in most records, active means well fitted inhibition curve with a large enough effect; inconclusive means small, poorly fitted or top-dose-only effect, or another doubt; inactive means no such curve, though single readings can be large or run the other way.

SMILES	Pf growth 96h	Pf growth 48h	Shiga inhibitor	CHX counter	HCMV antiviral
Cc1ccc(C(=O)N/N=C2\CCCc3ccccc32)c(C)c1	274%	110%	71*	49*	74
O=C(CN1C(=O)c2cccc3cccc1c23)Nc1ccc(S(=O)(=O)N2CCOCC2)cc1	.	?	-11	-3	-3
CCOc1ccc(CN2C(=O)c3ccccc3Sc3ccc(C(=O)N4CCN(C)CC4)cc32)cc1	.	.	.	.	14
CCn1cc(S(=O)(=O)c2ccc(Cl)cc2)c(=O)c2cc(OC)ccc21	37%	-17%	-2	-3	0
CCc1cccc(NS(=O)(=O)c2ccc3c(c2)CC(C)N3C(=O)C2CC2)c1 (centres undefined)	.	.	.	.	-80*
COc1ccc(CCN(C)Cc2c(O)ccc3cc(Br)ccc23)cc1OC	?	?	6	-2	-77*
O=S(=O)(O)c1nc2ccccc2n1Cc1cccc2ccccc12	26%	28%	17	6	.
Cc1csc(=O)n1CC(=O)OCC(=O)Nc1cc(S(=O)(=O)N2CCOCC2)ccc1Cl	-3%	4%	.	.	-28
CCC(C(=O)NCCC1=CCCCC1)c1ccccc1 (centres undefined)	?	-3%	7	-3	-40
Cc1snc(SCc2ccc(Cl)cc2)c1C#N	9%	1%[0.00184 µM]	46	11*	-100*
O=C(CSc1ncccn1)c1ccccc1Br	20%	48%	35*	26*	-3
COc1ccccc1N(C(=O)CNS(=O)(=O)c1ccccc1)C(C(=O)NCc1ccco1)C(C)C (centres undefined)	5.2µM*	?	-14	2	1
COc1ccc(C)cc1S(=O)(=O)N(C)CC(=O)NCc1ccccn1	?	-4%	6	-1	-20
CC(=O)NCCC(=O)Nc1cc(S(=O)(=O)N2CCOCC2)ccc1Oc1ccccc1	12µM*	-11%	-7	-2	13
CCOC(=O)c1cnc2c(OC)cccc2c1N1CC(C)CC(C)C1 (centres undefined)	?	0%	-5	-2	?
O=C1c2ccccc2C(=O)C1c1ccccn1	136%	103%	34	30*	3
COc1ccc(CCNc2ncnc3c2c(C)c(C)n3CCO)cc1OC	?	2%[0.00184 µM]	-3	-1	-24
C=C1CC2C3CC[C@@]4(OCOC45COCO5)[C@@]3(C)C(O)CC2[C@@]2(C)CCC(=O)C=C12 (some centres undefined)	13µM*	10µM*	-4	-4	20
COc1ccc(C2C(C(=O)c3ccccc3)=C(C)Nc3nc4ccccc4n32)c(OC)c1 (centres undefined)	?	?	43*	31*	-39
CCn1c(=S)[nH]c2cc(S(=O)(=O)N3CCCCC3)ccc21	.	?	-13	-2	87
CCSc1nc2c(c(=O)n(C)c(=O)n2C)n1Cc1ccc(Cl)cc1	.	.	.	.	-28
Cc1ccccc1NC(=O)COC(=O)c1ccc(S(C)(=O)=O)c([N+](=O)[O-])c1	-1%	-16%	11	14*	-93*
CC(C)Cc1ccc(-c2ccc3nccn3c2)cc1	.	.	.	.	-1
C#CCOCCOCCOCCNc1nc(N2CCOCC2)nc(N2CCN(C(=O)Cn3cc(CC(C)O)nn3)CC2)n1 (centres undefined)	?	17%	-12	-4	-26
CC(C)c1ccc(N(CC(=O)NCC2CCCO2)C(=O)Cn2nnc(-c3cccs3)n2)cc1 (centres undefined)	317%	?	-14	3	-14
SMILES	Pf growth 96h	Pf growth 48h	Shiga inhibitor	CHX counter	HCMV antiviral
CC(=O)Nc1ccc(SCC(=O)c2cc(C)n(Cc3cccs3)c2C)cc1	19%	171%	101*	77*	-77*
CCOC(=O)C1=C(C)Nc2nc(C)nn2C1c1cc(OC)ccc1OC (centres undefined)	8.3µM*	17%	-13	-2	29
CC(C)N1CCC2(CC1)N=C(c1ccc3c(c1)OCO3)CC(c1cc(Cl)ccc1O)N2 (centres undefined)	?	?	43*	47*	-81*
O=C(NCCC(=O)N1CCN(c2ccccn2)CC1)c1ccc([N+](=O)[O-])cc1	.	.	.	.	-30
COC[C@@H]1CCCN1c1ccc2c(c1)O[C@@H](COCc1ccccc1)CN([C@H](C)c1ccccc1)S2(=O)=O	.	.	.	.	-65*
C/C(=N/Nc1nc(C)cc(-c2ccccc2)n1)c1ccco1	.	-27%	56	21*	42
Cc1c(Cc2ccccc2)c(=O)oc2c(C)c(OCC(=O)Nc3ccc(C#N)cc3)ccc12	2.1µM*	?	-8	-1	?
N#Cc1c(NC(=O)C2CC(Cl)=CCC2C(=O)O)sc2c1CCCC2 (centres undefined)	-2%	3%	-19	10	7
COc1ccc(C2C(=O)N(C3CCC(C)CC3)CC(=O)N2Cc2ccccc2Cl)cc1OC (centres undefined)	.	.	.	.	0
Cc1ccc(C)c(N2CCN(c3nc4c(S(=O)(=O)c5ccccc5)nnn4c4ccc(Cl)cc34)CC2)c1	.	.	.	.	-6
CCOC(=O)N1CCN(Cc2nc3cc(NC(=O)c4cccc(C)c4)ccc3n2C(C)C)CC1	.	.	.	.	-94*
CCC(C)NC(=O)CN(c1cc(C)cc(C)c1)S(=O)(=O)c1c(C)[nH]c(=O)[nH]c1=O (centres undefined)	0%	?	-10	-2	-21
CCn1nnnc1NCc1ccc(OCc2ccc(F)cc2Cl)c(OC)c1	?	?	-4	-3	-13
COc1cccc(NC(=O)c2ccc(OC(F)(F)F)cc2)c1	125%	131%	.	.	84
Cc1cccn2cc(COc3ccc(-c4ccccc4)cc3)nc12	104%	249%	68*	71*	-90*
Cc1ccc(C)c(NC(=O)COc2cccc3c2CCN(Cc2ccccc2)C3=O)c1	?	-16%	-1	-3	-11
Cc1ccc(OCC(=O)Nc2cccc3ccc(C)nc23)c(C)c1	.	.	.	.	-7
CNC(=O)c1cc2ncc(C(F)(F)F)cc2s1	64%	49%	38	18*	70
C#CCN(C[C@@H]1[C@@H](OC(=O)NCc2ccc(OC)c(OC)c2)[C@@H](OC(=O)NCc2ccc(OC)c(OC)c2)Cn2c(=O)ccc(=O)n21)S(=O)(=O)c1ccc(C)cc1	.	.	.	.	-107*
CCc1nc2ccccc2c(C(=O)OCC(=O)N(CC(C)C)c2c(N)n(Cc3ccccc3)c(=O)[nH]c2=O)c1C	9.3µM*	12µM*	.	.	-19
Cc1ccc(-c2noc(CN(C)C(=O)c3ccoc3C)n2)cc1	-3%	20%	88*	19*	19
COc1ccccc1-c1c(C)oc2c(CN3CCN(C)CC3)c(O)ccc2c1=O	-17%	-18%	-3	-2	25
CCN(c1ccccc1)c1nc2ccsc2c(=O)s1	6%	19%	25	23*	-23
NC(=O)c1ccc(NC(=O)COC(=O)/C=C/c2ccc3c(c2)OCO3)cc1	-9%	56%	66*	26*	-32
COc1cc(C(=O)N2CCN(C)C(C)C2)ccc1OC1CCN(C(C)=O)CC1 (centres undefined)	-17%	13%	33	5	12
COc1ccc(C(=O)NCCc2csc(-c3ccc(Cl)cc3)n2)c(OC)c1	.	.	.	.	-16
CNc1nc(Oc2ccc(C(=O)OC)cc2)nc(SC)n1	14%	10µM*	1	-2	13
CCOCc1nnc(NC(=O)COc2ccc3c(c2)OCO3)s1	-13%	1%	-9	4	?
Cc1ccc(NC(=O)COC(=O)C2=COCCO2)c([N+](=O)[O-])c1	-2%	21%	38	26*	-11
COc1ccc(C)cc1NC(=O)C(OC(=O)C1CC1)c1ccccc1 (centres undefined)	-17%	25%	-5	-4	27
